# Bioassay records as filed in PubChem BioAssay.
# AmpC no deterg: blocks E. coli AmpC beta-lactamase in detergent-free assay. AmpC nitrocefin hydrolysis, absorbance 480 nm, 0.0001% Triton. Potency, µM (highest dose often 57.1 µM), usual class: inhibitors. 0.52% of 330,000 active. AID 485341; also: nearly all actives have a fitted effect of over 20% in size
# Target sequence (P00811 whole entry, looked up): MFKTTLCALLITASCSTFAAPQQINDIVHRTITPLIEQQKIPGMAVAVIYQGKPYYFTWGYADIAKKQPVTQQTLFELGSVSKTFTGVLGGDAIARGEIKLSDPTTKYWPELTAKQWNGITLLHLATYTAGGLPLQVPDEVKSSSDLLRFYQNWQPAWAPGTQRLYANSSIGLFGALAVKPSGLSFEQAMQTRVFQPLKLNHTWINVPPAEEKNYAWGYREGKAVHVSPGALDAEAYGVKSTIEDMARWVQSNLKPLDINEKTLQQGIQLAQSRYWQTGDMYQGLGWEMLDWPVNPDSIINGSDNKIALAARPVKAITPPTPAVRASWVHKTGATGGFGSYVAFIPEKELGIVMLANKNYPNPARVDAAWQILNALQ
#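 AmpC (5.3 nM in the dispensed reagent) in 20 mM phosphate pH 7.0 with 0.01% (detergent screen) or 0.0001% Triton X-100 was preincubated with compounds for 15 min at room temperature. Nitrocefin was then added from an 800 uM solution, and hydrolysis was followed at 480 nm.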
# AmpC inh detg: blocks E. coli AmpC beta-lactamase in detergent assay; AID 485294; P00811; AmpC hydrolysis of nitrocefin, absorbance 480 nm, 0.01% Triton; Potency, µM (top dose mostly 114 µM), usual class: inhibitors; 0.041% of 370,000 active; also: nearly all actives have a fitted effect of over 25% in size
#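 20 mM phosphate pH 7.0 + 0.01% (detergent screen) or 0.0001% Triton X-100; 5.3 nM AmpC reagent; cpd preinc 15 min RT; nitrocefin (800 uM stock) to start; A480 q20 s × 4 min; Activity was normalised to no-enzyme and no-compound control wells.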
# SARS PLP yeast: blocks SARS-CoV papain-like protease in a yeast assay; S. cerevisiae expressing SARS-CoV PLpro, growth rescue; Potency, µM (highest dose often 32.9 µM), usual class: activators; 0.19% of 330,000 active; AID 485353; calls by dose curve; also: nearly all actives have a fitted effect of over 55% in size
# CHX counter: affects cycloheximide protein synthesis inhibition readout, counter-screen | 12% of 300,000 active | AID 2314 | cell reporter, cycloheximide protein synthesis inhibition counterscreen | max response, %; in the data active = max response mostly above about 13%, no sharp cut-off; inactive = mostly below about 14%; also: read at 38.3 µM for the half of the compounds with a filed dose
# AMA1-RON2 inh: disrupts binding of P. falciparum AMA1 to RON2; AlphaScreen AMA1-biotinylated RON2 peptide binding; Potency, µM (top dose mostly 58.2 µM), usual class: inhibitors; 0.2% of 360,000 active; also: nearly all actives have a fitted effect of over 45% in size
#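 AMA1 (3D7) with his tag at 25 nM final met compounds first, then biotinylated RON2 peptide at 25 nM; detection used donor plus acceptor beads, 10 µg/mL apiece, read by AlphaScreen after 30 min at room temperature.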
# Shiga toxin inh: blocks Shiga toxin action in Vero cells; inhibition, % at 38.7 µM; AID 2315; Vero cells, Shiga toxin protein synthesis inhibition reporter; 9.2% of 290,000 active; in the data active = inhibition mostly above about 28%, no sharp cut-off; inactive = mostly below about 43%
# Hits are given with their value; – = inactive; ? = inconclusive; · = not tested or not shown; ! = not confirmed by another sample; [ ] = remark or other dose. This is one part of a sample in which hits are shown more often than they occur. Unless noted, calls follow the shape of the dose curve; as a rule, active = well fitted curve in the direction sought with a large enough effect; inconclusive = small, poorly fitted or top-dose-only effect, or another doubt; inactive = no such curve, though single readings can be large; an effect the other way counts as inactive or inconclusive.
SMILES,AmpC no deterg,AmpC inh detg,SARS PLP yeast,CHX counter,AMA1-RON2 inh,Shiga toxin inh
O=C(c1cccn2c(=O)c3cc4ccccc4cc3nc12)N1CCN(c2ccccc2)CC1,–,–,–,23,·,35
Cc1ccc(NC(=O)COC(=O)CN2CSCC2=O)cc1C,–,–,–,–,–,–
Cc1snc(SCc2ccc(F)cc2)c1C#N,–,–,–,–,–,–
COc1ccc(OCCN2C(=O)c3ccccc3C2=O)c([N+](=O)[O-])c1,–,–,–,96,–,62
N#Cc1ccc(/C=N/NC(=O)c2cccc(S(=O)(=O)N3CCOCC3)c2)cc1,–,–,–,–,–,–
O=c1[nH]cnc2scc(-c3ccc(-c4ccccc4)cc3)c12,–,–,–,28.7,–,–
C=CCc1ccc(OCCOc2cccc3ccc(C)nc23)c(OC)c1,–,–,–,30,–,59
Cc1ccc(NC(=O)CSc2nnc3scc(-c4ccccc4)n23)cc1,·,–,·,·,·,·
Cc1ccnc(Nc2nc(-c3ccc(O)c(O)c3)cs2)c1,–,–,–,40,–,97
CC(C)c1ccc(S(=O)(=O)/N=C2/C=C(Sc3ncn[nH]3)C(=O)c3ccccc32)cc1,–,–,–,36,–[11.6 µM],78
Cc1cc(=O)oc2cc(OCc3ccccc3)ccc12,–,–,–,61.0,–,86.9
COc1cc(OC)cc(C(=O)c2c(C)c(C#N)c3ccccn23)c1,–,–,–,–,–,–
Nc1cc(=O)[nH]c(SCC(=O)Nc2cc(Cl)cc(Cl)c2)n1,–,–,–,–,–,–
O/C(=C\c1nc2ccccc2nc1/C=C(\O)c1ccccc1)c1ccccc1,–,–,–,31.0,–,101.6
COc1ccc(-c2cc(C(F)(F)F)nc(SCC(=O)Nc3ccc(C(C)=O)cc3)n2)cc1,·,–,·,·,·,·
COc1cccc(NC(=O)c2ccc(NC(=O)C(C)C)cc2)c1,–,–,–,23.2,–,52.1
COc1ccc(-c2cccc(C(=O)Nc3ccc(C)cc3)c2)cc1,–,–,–,–,–,–
COc1ccc2nc(-c3ccccc3)[nH]c2c1,–,?,–,57,–,73
COc1ccccc1N1C(=O)c2cccc3c(C(=O)O)ccc(c23)C1=O,–,–,–,–,–,–
CCNc1nc(NCc2ccc(F)cc2)c2cnn(C)c2n1,·,–,·,·,·,·
O=C(/C(=C(\O)c1ccccc1)c1ncc[nH]1)c1ccccc1,–,–,–,–,–,–
COc1ccc(/C=N/NC(=O)c2cc(O)c(O)c(O)c2)cc1Cn1cc([N+](=O)[O-])cn1,–,–,10µM,–,?,–
CC(=O)c1c(C)[nH]c(C(=O)NCCc2cccc(C)c2)c1C,–,–,–,45,–,80
CCN(Cc1ccncc1)C(=O)c1cc(COc2ccc(F)cc2F)on1,–,–,–,–,–,–
COc1cccc(-c2nnc(-c3ccc(C)o3)o2)c1,–,–,–,27.3,–,28.9
SMILES,AmpC no deterg,AmpC inh detg,SARS PLP yeast,CHX counter,AMA1-RON2 inh,Shiga toxin inh
O/N=C/c1ccc2cccc(O)c2n1,–,–,–,7.8,–,44
O=C(N=Nc1c(O)[nH]c2ccccc12)c1ccco1,–,–,–,45,–,65
Cc1ccc(S(=O)(=O)Nc2ccccc2-c2ccccc2NS(=O)(=O)c2ccc(C)cc2)cc1,–,–,–,–,–,–
CCN(c1ccc(NC(=O)COC(=O)c2cc3ccccc3oc2=O)cc1)C(C)C,–,–,–,–,?,–
Cc1ccc(S(=O)(=O)N(C)C[C@H]2OCc3cn(nn3)CCCC(=O)N([C@@H](C)CO)C[C@@H]2C)cc1,·,·,·,·,–,·
CCOC(=O)c1sc(NC(=O)Cc2c(F)cccc2Cl)nc1C,–,–,–,30,–,75
CCOC(=O)c1nn(-c2ccc(C)cc2)cc1O,–,–,–,55,–,76
O=C(Nc1cccc(N2C(=O)C3CCCCC3C2=O)c1)c1ccccc1 (configuration not stated),–,–,–,–,–,–
CC(=O)c1cccc(NC(=O)c2cc(-c3cccs3)on2)c1,–,–,–,14,–,–
c1ccc2oc(SCc3cn4ccccc4n3)nc2c1,–,–,–,52.5,–,65.1
CCCc1nc2c(=O)n(C)c(=O)nc-2n(C)n1,–,–,–,–,–,–
